# Columns and labels:
# [1] = tested on: Human papillomavirus type 1a protein E7 (residues 44-93); assay: small molecules binding HPV E7 44-93 – biochemical, small-molecule microarray, residues 44-93, 635 nm fluorescence, primary screen (AID 1108); conditions: fluorescence 635 nm, higher = more signal;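 further: E7 fragment applied at 1 µg/mL in TBST for 1 h at 4 C; score combines spot fluorescence with its signal to noise ratio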
# [2] = hepatitis C replication reporter changes, two-sided – Huh7 cells, luciferase reporter, HCV replication inhibitor project, primary screen (AID 1109); conditions: Huh7 HCV replicon luciferase reporter, 48 h; higher = more signal;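 further: huh7 hepatoma cells harbouring a luciferase neomycin HCV replicon reporter; luciferase luminescence as measure of HCV replicon replication; test concentration not given here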
# [3] = molecular target: Left-right determination factor 2 (Homo sapiens) (UniProt O00292); assay: small molecules binding LEFTY2 protein – biochemical, small-molecule microarray, 635 nm fluorescence scan, primary screen (AID 1110); conditions: higher = more signal
# [4] = molecular target: Calmodulin-1 (Homo sapiens) (UniProt P0DP23); assay: small molecules binding calmodulin-1 with EGTA – biochemical, small-molecule microarray, Cy5-labelled CALM1, profiling panel (AID 1111); conditions: Cy5-CALM1 binding fluorescence, higher = more signal;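 further: labelled calmodulin applied in Tris saline Tween buffer holding calcium plus EGTA and DTT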
# [5] = molecular target: Calmodulin-1 (Homo sapiens) (UniProt P0DP23); assay: small molecules binding Ca-loaded calmodulin-1 – biochemical, small-molecule microarray, Cy5-labelled CALM1, plus calcium, artefact control for SMM control-protein annotation, profiling panel (AID 1112); conditions: Cy5-CALM1 binding fluorescence, higher = more signal;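 further: score merges spot fluorescence with signal to noise from triplicate slides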
# [6] = probe aWnt5a binding to arrayed compounds – biochemical, biotinylated probe, 635/667 nm fluorescence, primary screen (AID 1113); conditions: small-molecule microarray, higher = more signal;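 further: score merges 667 nm fluorescence intensity with signal-to-noise per printed feature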
# [7] = probe aShh binding to arrayed compounds – biochemical, biotinylated probe, 635/667 nm fluorescence, primary screen (AID 1114); conditions: small-molecule microarray, higher = more signal;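 further: probe is biotin-labelled aShh protein from a stem cell growth factor screen; measures binding of labelled protein to compounds printed on the slide; score merges feature fluorescence at 667 nm with signal-to-noise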
# [8] = probe aNog binding to arrayed compounds – biochemical, biotinylated probe, 635/667 nm fluorescence, primary screen (AID 1115); conditions: small-molecule microarray, higher = more signal;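 further: probe is biotinylated aNog protein used at 0.15 µg/mL for 1 h at 4 C; z-score combines 667 nm fluorescence of each spot with its signal to noise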
# [9] = molecular target: Torsin-1A-interacting protein 1 (Homo sapiens) (UniProt Q5JTV8); assay: compound microarray binding of lysate hLAP1 – cell lysate, small-molecule microarray, COS7 lysate, 635/667 nm fluorescence, primary screen (AID 1116); conditions: 635 nm fluorescence, higher = more signal
# [10] = molecular target: Alpha-bungarotoxin (Bungarus multicinctus) (UniProt P60615); assay: compounds binding labelled alpha-BTX control protein – biochemical, small-molecule microarray, Alexa647 label, 635/667 nm fluorescence, artefact control for SMM control protein annotation, profiling panel (AID 1117); conditions: alpha-BTX-A647 binding fluorescence, higher = more signal
# Alpha-bungarotoxin (Bungarus multicinctus), sequence (P60615 whole entry, looked up): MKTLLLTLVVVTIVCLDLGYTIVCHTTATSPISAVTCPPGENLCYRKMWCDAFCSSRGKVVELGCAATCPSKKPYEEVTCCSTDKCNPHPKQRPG
# Torsin-1A-interacting protein 1 (Homo sapiens), sequence (Q5JTV8 whole entry, looked up): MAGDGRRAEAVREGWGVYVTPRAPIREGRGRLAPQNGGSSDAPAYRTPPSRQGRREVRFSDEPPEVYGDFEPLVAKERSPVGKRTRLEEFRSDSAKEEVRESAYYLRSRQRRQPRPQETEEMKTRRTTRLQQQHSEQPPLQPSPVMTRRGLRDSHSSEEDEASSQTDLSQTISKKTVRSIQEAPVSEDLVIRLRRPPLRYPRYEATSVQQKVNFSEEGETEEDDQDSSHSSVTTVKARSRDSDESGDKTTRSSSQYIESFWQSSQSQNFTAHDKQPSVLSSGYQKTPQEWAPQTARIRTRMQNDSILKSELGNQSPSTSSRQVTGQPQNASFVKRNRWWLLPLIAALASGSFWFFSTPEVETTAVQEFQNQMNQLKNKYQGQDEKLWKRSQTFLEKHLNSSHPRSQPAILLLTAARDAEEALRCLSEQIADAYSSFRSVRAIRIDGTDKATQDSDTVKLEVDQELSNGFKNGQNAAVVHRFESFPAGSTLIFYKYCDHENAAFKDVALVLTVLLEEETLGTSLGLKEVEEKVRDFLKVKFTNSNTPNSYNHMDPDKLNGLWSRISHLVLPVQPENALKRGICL
# Left-right determination factor 2 (Homo sapiens), sequence (O00292 whole entry, looked up): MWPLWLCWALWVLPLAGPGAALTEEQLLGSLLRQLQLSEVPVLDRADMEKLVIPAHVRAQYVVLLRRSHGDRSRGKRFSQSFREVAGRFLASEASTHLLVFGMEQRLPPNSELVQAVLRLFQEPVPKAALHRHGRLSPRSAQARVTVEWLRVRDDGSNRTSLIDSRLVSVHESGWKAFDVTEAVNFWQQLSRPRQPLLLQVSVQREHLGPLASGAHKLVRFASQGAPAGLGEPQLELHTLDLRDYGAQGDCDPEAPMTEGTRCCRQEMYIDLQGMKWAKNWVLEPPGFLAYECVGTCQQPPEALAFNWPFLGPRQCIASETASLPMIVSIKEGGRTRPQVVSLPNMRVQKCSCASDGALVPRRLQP
SMILES,composite z-score [1],z-score [2],composite z-score [3],composite z-score [4],composite z-score [5],composite z-score [6],composite z-score [7],composite z-score [8],composite z-score [9],composite z-score [10]
CC(C)(C)OC(=O)CC[C@@]1(C(=O)N2CCCCC2)N=C(c2ccc(OCCCO)cc2)O[C@@H]1c1ccccc1N=[N+]=[N-],1.03,0.0393,0.503,1.07,0.398,0.0434,0.0638,1.92,1.27,0.451
COCCCNC(=O)[C@@]1(Cc2ccccc2N=[N+]=[N-])N=C(c2ccc(OCCCO)cc2)O[C@H]1c1ccccc1CN=[N+]=[N-],1.44,-2.86,0.0627,0.941,0.0507,0.0676,0.551,1.47,1.54,1.71
C[N+](C)(C)CCCCNC(=O)[C@H]1C[C@H]2C(=O)NCC(=O)N2[C@H]1c1ccc(O)cc1,0.0571,-0.463,0.794,-1.08,-0.966,-0.103,-0.291,-0.0037,0.721,0.832
COC(=O)[C@@]1(Cc2ccc(F)cc2)[C@H]2c3cc(C(=O)N4CCCC4)n(Cc4ccccc4)c3C[C@H]2CN1C(=O)c1ccccc1,1.07,-2.41,-0.253,1.98,0.666,-0.0843,-0.367,-0.357,1.56,0.657
COc1ccc([Si](C)(C)[C@@H]2[C@@H](CC(=O)N(CCO)Cc3ccccc3)O[C@]3(C(=O)N(C)c4c(Br)cc(C)cc43)[C@H]2C)cc1,1.26,-4.3,0.661,-0.87,-1.13,0.168,-0.399,-0.406,0.13,0.0978
CC(C)=CCCC(C)=CC(O)C1C=CC2C(=O)N(c3ccccc3)C(=O)C2N1Nc1ccc([N+](=O)[O-])cc1 (stereo not given),1.42,-0.135,-0.183,1.78,0.512,-0.0194,0.0952,1.71,1.08,0.972
COc1ccc(CCNC(=O)[C@@H]2c3ccccc3C(=O)N(Cc3ccccc3)[C@H]2c2ccc(CO)cc2)cc1,1.43,-1.17,0.117,-0.0056,-0.904,-0.0512,-0.0813,-0.293,1.15,0.36
CCCNC(=O)[C@@]1(Sc2ccc(C)cc2)CC(=O)N(Cc2ccccc2)[C@@H]1c1ccc(CO)cc1I,1.17,-2.64,-0.045,-0.296,0.143,-0.0758,-0.1,0.225,0.285,1.19
[N-]=[N+]=NCc1ccccc1C[C@@]1(C(=O)NCCN2CCOCC2)N=C(c2ccc(OCCCO)cc2)O[C@@H]1c1ccccc1CN=[N+]=[N-],1.42,-2.7,0.461,1.68,0.191,0.0037,0.199,0.291,0.272,1.04
C=C(/C(=C/C[C@@H](OC(=O)c1ccncc1)c1cccc(OCCO)c1)c1cc(C(=O)OC)ccc1OC)C(C)C,0.903,-2.94,0.521,0.0576,-0.412,-0.101,0.131,0.0051,1.11,0.462
COc1cccc(C)c1NC(=O)O[C@H]1[C@H](OC(=O)Nc2ccccc2)[C@H](OC(=O)Nc2ccccc2)[C@@H](OC)O[C@@H]1CO,1.3,-2.96,-0.183,1.81,0.645,0.0775,0.775,-0.236,0.0722,1.3
C[C@H]1ON(c2ccccc2)[C@@H](c2ccccc2)[C@@H]1C(=O)N1C(=O)OC[C@@H]1c1ccccc1,0.184,-0.432,0.521,-0.238,-0.162,-0.134,-0.251,-0.0855,0.357,-0.1
CC1CC/C=C\[C@H]2OC34C=CCN(Cc5ccccc5)C(=O)[C@H]3N(CCO)C(=O)[C@@H]4C2C(=O)O1 (stereo not given in full),0.442,-0.0892,-0.51,-0.556,0.0116,0.0597,-0.0035,0.0169,1.62,-0.4
C[N+](C)(C)CCCCCCNC(=O)[C@H]1C[C@H]2C(=O)N3CCC[C@H]3C(=O)N2[C@H]1c1cccc(OCCO)c1,0.809,0.609,1.46,-0.205,-1.14,-0.135,0.171,-0.381,1.67,0.0895
C[N+](C)(C)CCCC[C@@H]1NC(=O)[C@@H]2C[C@H](C(=O)O)[C@H](c3cccc(OCCO)c3)N2C1=O,0.17,-0.208,-0.8,-0.705,0.417,-0.276,-0.0681,-0.326,-0.0851,-1.03
Cc1ccc(S[C@]2(C(=O)O)CC(=O)N(Cc3ccccc3C(F)(F)F)[C@@H]2c2ccc(CO)cc2)cc1,0.973,0.0788,-0.587,-0.317,0.228,-0.176,-0.138,-0.321,0.914,-0.115
CC(C)CNC(=O)[C@@]1(c2ccc([N+](=O)[O-])cc2)CC(=O)N(C(C)C)[C@@H]1c1ccc(CO)cc1,0.212,-0.687,-1.53,-0.505,0.739,-0.12,-0.0738,-0.428,-0.534,-0.186

# Source: PubChem BioAssay
